Values without a mark were called inactive. The source made the active and inactive calls. Cut-off read from the data, not from the text of the source: active = inhibition above about 50%; inactive = the rest.

This test addresses Prolyl endopeptidase-like (Mus musculus) (UniProt Q8C167). As to the kind of experiment: mouse PREPL enzyme inhibition by screening hits – biochemical, gel-based competitive ABPP, fluorescence, HTS hits, PREPL inhibitor project (AID 624481). As to conditions: purified mouse PREPL, at 20 µM, hits give high values.

Chain of Prolyl endopeptidase-like (Mus musculus) (Q8C167 whole entry, looked up): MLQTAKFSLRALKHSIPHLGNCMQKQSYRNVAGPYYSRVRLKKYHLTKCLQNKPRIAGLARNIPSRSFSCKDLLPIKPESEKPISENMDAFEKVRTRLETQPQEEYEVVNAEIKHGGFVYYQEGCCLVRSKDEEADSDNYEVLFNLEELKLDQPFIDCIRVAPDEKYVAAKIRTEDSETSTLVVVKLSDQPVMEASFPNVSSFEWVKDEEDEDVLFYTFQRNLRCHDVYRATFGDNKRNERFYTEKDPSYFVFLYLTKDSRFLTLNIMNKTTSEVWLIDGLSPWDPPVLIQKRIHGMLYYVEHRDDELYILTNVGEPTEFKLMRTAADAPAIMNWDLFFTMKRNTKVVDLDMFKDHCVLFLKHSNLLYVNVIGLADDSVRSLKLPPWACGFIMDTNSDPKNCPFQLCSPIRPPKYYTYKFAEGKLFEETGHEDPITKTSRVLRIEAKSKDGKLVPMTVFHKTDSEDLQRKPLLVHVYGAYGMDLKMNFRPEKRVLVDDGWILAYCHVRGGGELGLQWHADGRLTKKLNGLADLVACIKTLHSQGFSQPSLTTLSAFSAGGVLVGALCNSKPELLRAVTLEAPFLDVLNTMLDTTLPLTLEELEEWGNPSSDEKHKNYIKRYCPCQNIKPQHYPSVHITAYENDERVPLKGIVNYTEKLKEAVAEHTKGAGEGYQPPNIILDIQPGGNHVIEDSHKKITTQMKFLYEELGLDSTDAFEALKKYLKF

The inhibition is the change of the read-out against control, counted positive when it falls. Turning to `COc1ccc2nc(C)cc(NN=Cc3cccc(OC)c3O)c2c1`, the inhibition is -23%.
As for `Cc1cc2cc(CNC(=O)c3ccc(Br)o3)ccc2n1C`, the inhibition is 38%.
`O=C(C1=C[C@@H](c2ccc(Br)cc2)C[C@@H](OCc2ccc(CO)cc2)O1)N1CCN(Cc2ccc3c(c2)OCO3)CC1`: the inhibition was -105%.
Take `CC(C)C[C@@H]1CN=C(N)N1C[C@@H]1CCCN1C[C@@H](C(C)C)N1C[C@@H](Cc2ccccc2)N(CCCC2CCCC2)C1=N`: the inhibition was -52%.
Regarding `Nc1c(C(=O)c2cccs2)sc2nsc(SCCN3CCCCC3)c12`, the inhibition is -18%.
On to `CCN1CCCC1CNC(=O)c1ccc2c(c1)NC(=O)/C(=C\c1ccc(OC)c(OC)c1)S2` (centres undefined), for which the inhibition is 3%.
On to `CC[C@@H](C)[C@@H]1CN([C@@H](CN2CCC[C@H]2CN2C(N)=NC[C@H]2C(C)C)C(C)C)C(=N)N1CCCC1CCCC1`, for which the inhibition is -53%.
On to `O=C(C1=C[C@@H](c2ccc(C(F)(F)F)cc2)C[C@@H](OCc2ccc(CO)cc2)O1)N1CCN(Cc2ccccc2)CC1`, for which the inhibition is -76%.
As to `CCOc1ccc(CCNC(=O)c2ccc3c(=O)[nH]c4c(C(=O)NC(C)C)sc(=S)n4c3c2)cc1`, the inhibition is 14%.
Consider `CCCCCCCCCCCCCCCC[n+]1cccc(C(=O)N(CC)CC)c1`, for which the inhibition is 10%.
Consider `CN(C)c1ccc(C(CN)c2c[nH]c3ccccc23)cc1` (centres undefined), for which the inhibition was -86%.
For `COc1cc2nc(Nc3ccc(C)c(C)c3)nc(N)c2cc1OC`, the inhibition was 0%.
In the case of `CN(C)c1ccc(C(CNC(=O)c2ccc(-c3ccccc3)cc2)N2CCOCC2)cc1` (centres undefined), the inhibition is -7%.
With `CCn1c2ccccc2c2cc(CNCc3ccc(OC)cc3OC)ccc21`, the inhibition is -93%.
Regarding `C#CCOCCOCCOCCNc1nc(N2CCN(C(=O)CCCCCCCCCCNC(=O)Cn3cc(CCCCCN)nn3)CC2)nc(N2CCN(C(=O)CCCCCCCCCCNC(=O)[C@H](CO)n3cc(CCCSC)nn3)CC2)n1`, the inhibition was 31%.
`CN1CCN(CCCN2c3ccccc3Sc3ccc(Cl)cc32)CC1`: the inhibition is -90%.
To `Oc1ccccc1-[n+]1c(-c2ccccc2)cc(-c2ccccc2)cc1-c1ccccc1` belongs -30%; to `COc1ccc2nc3cc(Cl)ccc3c(Nc3cc(CN4CCCC4)c(O)c(CN4CCCC4)c3)c2n1`, -45%; to `O=c1cc(-c2ccc(O)c(O)c2)oc2cc(O[C@@H]3O[C@H](CO)[C@@H](O)[C@H](O)[C@H]3O)cc(O)c12`, -12%.
Turning to `COc1ccc2cc1Oc1ccc(cc1)C[C@H]1c3cc(c(OC)cc3CCN1C)Oc1c(O)c(OC)cc3c1[C@H](C2)N(C)CC3`, the inhibition was 0%.
Turning to `COc1ccc(CCNC(=O)c2cc3c(=O)n4cccc(C)c4nc3n(CCCN3CCOCC3)c2=N)cc1`, the inhibition was -87%.
In the case of `COc1ccc(NC(=O)N2CCN(c3ccc([N+](=O)[O-])cc3)CC2)cc1OC`, the inhibition was -40%.
Regarding `O=C(C1=C[C@@H](c2ccccc2)C[C@@H](OCc2ccc(CO)cc2)O1)N1CCN(Cc2ccc3c(c2)OCO3)CC1`, the inhibition is -73%.
With `C=CC[n+]1c(-c2ccc(Cl)cc2Cl)csc1Nc1ccc(NC(C)=O)cc1`, the inhibition is -43%.
For the compound `CSc1ccc2c(c1)N(CCC1CCCCN1C)c1ccccc1S2` (centres undefined), the inhibition is -53%.
Regarding `COc1cc2[nH]c3c(N4CCN(c5ccccn5)CC4)ncnc3c2cc1OC`, the inhibition was 1%.
Consider `Cc1cc(C)c2nc(N3C(=O)C(O)=C(C(=O)c4ccco4)C3c3ccco3)sc2c1` (centres undefined), for which the inhibition was 45%.
As for `Clc1cccc(-c2ccc(C3Nc4cccc5cccc(c45)N3)o2)c1`, the figure is 100% (active); as for `COc1ccc(Nc2nc(N3CCCC3)c3ccccc3n2)cc1`, -50%.
In the case of `Cc1ccc(-c2csc(=Nc3cccnc3)n2CCCN2CCCC2=O)cc1C`, the inhibition was -149%.
`Cc1cccc(OCC(=O)Nc2ccc(N3CCN(C(=O)c4ccccc4)CC3)cc2)c1`: the inhibition was -12%.
To `c1cncc(CNc2ccc3c(c2)OCO3)c1` belongs -50%; to `CC(=O)n1cc([C@@H]2C=C(C(=O)N3CCN(C)CC3)O[C@H](OCc3ccc(CO)cc3)C2)c2ccccc21`, -55%.
As to `C#CCOCCOCCOCCNc1nc(N2CCN(C(=O)CCCCCCCCCCNC(=O)[C@H]([C@@H](C)CC)n3cc(CCCCN=C(N)N)nn3)CC2)nc(N2CCN(C(=O)CCCCCCCCCCNC(=O)[C@H](CO)n3cc(CCCCCN)nn3)CC2)n1`, the inhibition was -38%.
To `CCN1C(=O)/C(=C\N2CCN(c3ccccc3)CC2)SC1=S` belongs -14%; to `CCN1/C(=C/c2ccc3ccc(C)cc3[n+]2CC)Sc2ccccc21`, -19%.
As to `COc1ccc(C=NNc2cc(C)nc3ccc(OC)cc23)c(OC)c1`, the inhibition was 6%.
As to `NC(=O)[C@@H]1CCCNc2c(I)cc([N+](=O)[O-])cc2C(=O)N[C@@H](CCCN=C(N)N)C(=O)N[C@@H](CCCN=C(N)N)C(=O)N1`, the inhibition is -77%.
For the compound `C#CCOCCOCCOCCNc1nc(N2CCN(C(=O)[C@H](Cc3ccc(O)cc3)n3cc([C@@H](N)CC(C)C)nn3)CC2)nc(N2CCN(C(=O)[C@H](Cc3cc4ccccc4[nH]3)n3cc([C@@H](N)CC(C)C)nn3)CC2)n1`, the inhibition is -77%.
On to `CC(C)(C)Nc1nc(-c2ccccn2)nc2ccccc12`, for which the inhibition is -31%.
With `CC1CC(C)CN(C(=O)c2ccc3c(c2NCCO)C(=O)c2ccccc2C3=O)C1` (centres undefined), the inhibition was 7%.
With `CN1CCN(C(=O)C2=C[C@@H](c3ccc(C(F)(F)F)cc3)C[C@@H](OCc3ccc(CO)cc3)O2)CC1`, the inhibition is -83%.
Turning to `CN1Cc2c(N3CCOCC3)nc3sc(C(=O)c4ccccc4)c(N)c3c2CC1(C)C`, the inhibition is -32%.
`Nc1[nH]n2c(=O)c3c(nc2c1N=Nc1ccccc1)CCCC3`: the inhibition is 1%.
In the case of `COc1ccc(N2CCN(c3nc4c(C)cccn4c(=O)c3/C=C(\C#N)C(N)=O)CC2)cc1`, the inhibition was -53%.
As to `O=C(C1=C[C@@H](c2ccc(Br)cc2)C[C@@H](OCc2ccc(CO)cc2)O1)N1CCN(Cc2ccccc2)CC1`, the inhibition is -99%.
In the case of `CN(C)c1ccc(NC(=O)Cn2cc3c(n2)CCCC3)cc1`, the inhibition is -22%.
Turning to `CCC(CN(C)C)Oc1cc(NCc2ccccc2)c2ncn(C(C)C)c2c1` (centres undefined), the inhibition is -65%.
For the compound `COc1ccc(CCNC(=O)c2cc3c(=O)n4ccccc4nc3n(CCCN3CCOCC3)c2=N)cc1`, the inhibition was -26%.
As to `CC(C)[C@H](CN1CCC[C@H]1CN1C(N)=NC[C@H]1C(C)C)N1C[C@@H](Cc2ccccc2)N(CCCC2CCCC2)C1=N`, the inhibition was 92% (active).
On to `CN(CC(=O)Nc1ccc(Cl)cc1)C(=O)c1cccc(S(=O)(=O)N2CCN(Cc3ccccc3)CC2)c1`, for which the inhibition is 1%.
With `O=C(CN1CCN(c2ccc(O)cc2)CC1)Nc1cc([N+](=O)[O-])ccc1Cl`, the inhibition is -53%.
As for `COc1ccc(C)cc1Nc1n[n+](-c2ccccc2)c(-c2ccc(OC)c(OC)c2OC)s1`, the figure is -41%; as for `CNCCC(Oc1ccc(C(F)(F)F)cc1)c1ccccc1` (centres undefined), -58%.
Regarding `Cc1ccccc1-c1ccc(Nc2ccc(N3CCOCC3)cc2)nn1`, the inhibition is 12%.
On to `CCCCC(CC)C(=O)Nc1cc(C(=O)NCCC)ccc1N1CCC2(CC1)CC(c1ccccc1)=NO2` (centres undefined), for which the inhibition was -141%.
`CCc1ccc(OCC(=O)Nc2ccc(N3CCN(C(=O)c4ccccc4)CC3)cc2)cc1`: the inhibition was -73%.
To `CC(C)n1cnc2c(NCc3ccccc3)cc(OCC3CCN(C)CC3)cc21` belongs -49%; to `O=C(c1ccccc1)N1CCN(c2ccc(NCc3ccc4c(c3)OCO4)cc2)CC1`, -17%; to `CC[C@@H](C)[C@@H]1CN([C@@H](CN2CCC[C@H]2CN2C(N)=NC[C@@H]2Cc2ccccc2)C(C)C)C(=N)N1CCCC1CCCC1`, -104%.
Consider `COc1ccc(NC(=O)Nc2cccc3c2O[C@@H](CN(C)CC2CCCCC2)[C@@H](C)CN([C@H](C)CO)C3=O)cc1`, for which the inhibition was -79%.
As to `CC(=O)N1CCN(c2ccc(OC[C@H]3CO[C@](Cn4ccnc4)(c4ccc(Cl)cc4Cl)O3)cc2)CC1`, the inhibition was -188%.
As to `O=C(C1=C[C@@H](c2ccc(Br)cc2)C[C@@H](OCCCCO)O1)N1CCN(Cc2ccc3c(c2)OCO3)CC1`, the inhibition was -47%.
Take `COc1ccc2cc1Oc1ccc(cc1)C[C@H]1c3cc(c(OC)cc3CCN1C)Oc1c(OC)c(OC)cc3c1[C@H](C2)N(C)CC3`: the inhibition was -30%.
As for `Cc1ccc2nc(-c3ccccn3)c(NC3CCCC3)n2c1`, the inhibition is -23%.
As for `COc1ccc(NCc2nn(CC(=O)c3ccc(Br)cc3)c3[n+]2CCCCC3)cc1`, the inhibition was -48%.
On to `Cc1ccc(-c2csc(=Nc3cccnc3)n2CCCn2ccnc2)cc1C`, for which the inhibition is -52%.
Regarding `C#CCOCCOCCOCCNc1nc(N2CCN(C(=O)CCCCCCCCCCNC(=O)[C@H]([C@@H](C)CC)n3cc(CCCCCN)nn3)CC2)nc(N2CCN(C(=O)CCCCCCCCCCNC(=O)[C@H](CO)n3cc(CCCCCN)nn3)CC2)n1`, the inhibition was -61%.
`Oc1cc(Nc2ccncc2)cc2cccnc12`: the inhibition is -59%.
As for `O=C(Cc1ccc(Cl)cc1)Nc1ccc(N2CCN(C(=O)c3ccco3)CC2)cc1`, the figure is -61%.
With `COc1ccc(-c2c(-c3ccccc3)c(C(=O)C(=O)NCCCN(C)C)n3ccc4cc(OC)c(OC)cc4c23)cc1OC`, the inhibition is -15%.
On to `COc1ccc(C2CC(c3cccc(Cl)c3)n3nc(N)nc3N2)cc1` (centres undefined), for which the inhibition is -29%.
To `Nc1c(Cl)ncnc1NN=Cc1ccc2ccccc2n1` belongs -48%; to `COc1cccc(N=Nc2c(N)[nH]n3c(=O)c4c(nc23)CCCC4)c1`, 93% (active).

The record behind these values is PubChem BioAssay AID624481 (The Scripps Research Institute Molecular Screening Center, 2012).
